Consider 38 molecules from PubChem BioAssay AID720650 (Broad Institute, 2013).

Values without a mark were called inactive. Activity calls are given as the source filed them. How the calls were made is not given here.

The nature of the test: C difficile toxins, biochemical counterscreen, UDPG substrate absence, confirmatory dose response (AID 720650). The conditions noted are these: series mostly up to 19.5 µM. A general note: Counterscreens check selectivity or assay interference.
In general, AC50 refers to the concentration giving half of the maximal activity seen. In the case of `O=C(NNC(=O)c1cccc2ccccc12)c1cccc(F)c1`, the AC50 entry is “inactive”.

Regarding `O=C(c1ccccc1F)N1CCN(c2ccc([N+](=O)[O-])c3cccnc23)CC1`, the AC50 result was “inactive”. With `COc1ccc(C2=NS(=O)(=O)N(C)C(C(=O)NCc3ccccc3)=C2)cc1OC`, the AC50 result is “inactive”. Then `CO[C@@H]1CN(C)C(=O)c2cc(NC(=O)NC(C)C)ccc2OC[C@@H](C)N(S(C)(=O)=O)C[C@H]1C`, with “inactive”; and `O=C(CN1C(=O)NC2(CCCc3ccccc32)C1=O)NCc1cccs1` (stereo not drawn), with “inactive”; and `O=c1ccc2cc(O)c(O)cc2o1`, with “inactive”. With `CC1C(=O)C(C)C(c2ccc([N+](=O)[O-])cc2)NC1c1ccc([N+](=O)[O-])cc1` (stereo not drawn), the AC50 entry is “inactive”. In the case of `Nc1c(Cl)ncnc1NCCc1ccc(O)cc1`, the AC50 was 18.6 µM (active). Consider `CCOc1ccc2c(C)nc(NC3=NC(C)(C)C=C(C)N3)nc2c1`, for which the AC50 entry is “inactive”. With `Oc1ccc(/C=N/Nc2nc(N3CCCC3)nc(N3CCCC3)n2)cc1O`, the AC50 entry is “inactive”. Consider `CCOc1ccc2ccccc2c1/C=N/NC(=O)c1ccncc1`, for which the AC50 result is “inactive”.

Turning to `COC(=O)C(C(=O)OC)C(CC(=O)c1ccc(Br)cc1)c1ccccc1` (stereo not drawn), the AC50 result is “inactive”.

Take `Oc1ccc(/C=N/N2CCN(c3ccccn3)CC2)cc1`: the AC50 is 15 µM (active). For `CC1(C)Cc2c(sc3ncn4c(=S)[nH]nc4c23)CO1`, the AC50 was 13.9 µM (active).

On to `COc1cccc(CC(=O)OCC(=O)Nc2c(C)nn(-c3ccccc3)c2C)c1`, for which the AC50 entry was “inactive”. As for `CC1(C)CC(=O)C(C=Nc2ccc(N)cc2)=C(O)C1`, the AC50 result is “inactive”. Consider `CC(=O)Nc1ccc(NC(=O)Cc2ccc(S(=O)(=O)N3CCCCC3)cc2)cc1`, for which the AC50 entry is “inactive”. With `Cc1cc(C(=O)CSc2nnnn2-c2ccccc2)c(C)n1-c1ccc2c(c1)OCO2`, the AC50 entry was “inactive”. Under `CCN1/C(=C2\OC(=S)N(C)C2=O)C=Cc2ccccc21` stands “inactive”; under `CCOc1cc(NC(=S)NCC2CCCO2)c(OCC)cc1NC(=O)c1ccc(F)cc1` (stereo not drawn), “inactive”; under `O=c1c([N+](=O)[O-])cccn1Cc1ccc(F)cc1Cl`, “inactive”. Turning to `CN1CC(=O)N/C1=N\C(=O)Nc1ccc(O)cc1`, the AC50 entry is “inactive”. Then `Cc1cc(SCC(=O)N/N=C/c2ccco2)nc2ccccc12`, with above 39 µM; and `Cc1ccc(C(=O)NC(=O)OCCn2c(C)cnc2[N+](=O)[O-])cc1`, with “inactive”; and `Cc1cccc(/C=C/c2onc(C)c2S(=O)(=O)N2CCC(C(=O)NC(C)(C)C)CC2)c1`, with “inactive”. Regarding `Cc1c(C(=O)c2ccccc2)c2ccccn2c1CCc1ccccn1`, the AC50 result is “inactive”. Under `O=S(=O)(Cc1cccc(F)c1)c1c[nH]c2ccccc12` stands above 39 µM; under `O=C(Nc1nnc(-c2ccco2)o1)C1CC1`, above 39 µM. As to `COc1ccc(NC(=O)c2cc(C)nc3ccccc23)c(OC)c1`, the AC50 result is “inactive”. Regarding `CN1C(=O)C(c2nnc(Nc3cccc4ccccc34)s2)C2CC1(C)Oc1ccccc12` (stereo not drawn), the AC50 entry was “inactive”. In the case of `CSc1ccccc1NC(=O)C1=CC(c2ccc(C)cc2)=NS(=O)(=O)N1C`, the AC50 result is “inactive”. Consider `CNC(=O)C[C@@H]1CC[C@@H]2[C@H](COc3ccc(NS(=O)(=O)c4ccccc4C)cc3C(=O)N2C)O1`, for which the AC50 entry is “inactive”. With `COc1ccc(CC(=O)NNC(=S)NC(=O)c2cccnc2)cc1`, the AC50 entry is “inactive”.

For `O=C(C[C@H]1CC[C@@H]2[C@H](COC[C@@H](O)CN2C(=O)c2ccccn2)O1)NC1CCC1`, the AC50 entry was “inactive”. `N=C(N)c1ccc(N=Nc2c(O)ccc3c2[nH]c2ccccc23)cc1`: the AC50 entry is “inactive”.

For the molecule `Cc1ccc(C(=O)COC(=O)c2cc(=O)[nH]c3ccccc23)cc1`, the AC50 entry is “inactive”.

`Nc1ccc(OC(=O)Nc2ccc(O)cc2)cc1`: the AC50 was 18.9 µM (active). Take `Cc1nc2ccccc2nc1OCC(=O)Nc1ccc(F)cc1`: the AC50 entry is “inactive”.
